Test [1] in a line: antimalarial activity against Dd2 strain (AID 2302;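 active = growth inhibition above 50% at the single 2 µM test dose, taken to imply half-maximal potency below 2 µM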;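 also: 0% = DMSO untreated growth and 100% = chloroquine plus artemisinin killed control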). The conditions noted are these: P. falciparum Dd2 in RBCs, LDH growth readout, 72 h; at 2 µM; stronger effect = higher value.
A short description of test [2]: human hepatoma cell viability loss – ATP luminescence, cytotoxicity control for P. falciparum antimalarial project, primary screen (AID 2303;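 active = inhibition above 50%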;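 also: 0% = DMSO wells and 100% = digitonin-killed cells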). The conditions noted are these: HepG2 viability, 24-48 h, at 10 µM, stronger effect = higher value.
Test [3] deals with L-lactate dehydrogenase (Plasmodium falciparum (isolate CDC / Honduras)) (UniProt Q27743). The experiment in a line: PfLDH activity inhibition – cell lysate, 3D7 strain, counter-screen for P. falciparum growth inhibition project (AID 2304).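 Also: 0% = vehicle and 100% = reference inhibitor.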 Conditions: P. falciparum 3D7 crude extract, LDH APAD/NBT absorbance; at 2 µM; stronger effect = higher value. A general note: A counterscreen serves to expose hits that act by an unwanted route or on another target.
Sequence of L-lactate dehydrogenase (Plasmodium falciparum (isolate CDC / Honduras)) (Q27743 whole entry, looked up): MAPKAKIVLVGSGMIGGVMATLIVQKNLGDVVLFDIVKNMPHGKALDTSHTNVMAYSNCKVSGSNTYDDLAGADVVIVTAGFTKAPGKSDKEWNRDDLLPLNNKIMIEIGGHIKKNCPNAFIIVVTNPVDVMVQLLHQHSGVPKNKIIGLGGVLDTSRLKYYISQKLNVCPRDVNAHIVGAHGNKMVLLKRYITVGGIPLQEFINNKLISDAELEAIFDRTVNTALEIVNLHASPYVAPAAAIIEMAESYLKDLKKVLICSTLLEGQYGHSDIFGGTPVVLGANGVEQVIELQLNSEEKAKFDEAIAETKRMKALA

Test [4] in a line: inhibition of 3D7 malaria parasite growth – strain 3D7 (AID 2306).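 Also: 0% = DMSO wells and 100% = chloroquine plus artemisinin control wells.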 The conditions noted are these: P. falciparum 3D7 erythrocytic growth, LDH absorbance, 72 h; at 2 µM; stronger effect = higher value.
The target in test [5] is Calcium-dependent protein kinase 1 (Plasmodium falciparum (isolate 3D7)) (UniProt P62344). The experiment in a line: PfCDPK1 kinase inhibitors, biochemical, TCAMS library (AID 1159585; cut-off not given, nearly all actives have IC50 up to about 0.98 µM;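 also: inhibitors leave more ATP so luminescence rises with inhibition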). The conditions noted are these: recombinant PfCDPK1, Kinase-Glo ATP depletion luminescence.
Sequence of Calcium-dependent protein kinase 1 (Plasmodium falciparum (isolate 3D7)) (P62344 whole entry, looked up): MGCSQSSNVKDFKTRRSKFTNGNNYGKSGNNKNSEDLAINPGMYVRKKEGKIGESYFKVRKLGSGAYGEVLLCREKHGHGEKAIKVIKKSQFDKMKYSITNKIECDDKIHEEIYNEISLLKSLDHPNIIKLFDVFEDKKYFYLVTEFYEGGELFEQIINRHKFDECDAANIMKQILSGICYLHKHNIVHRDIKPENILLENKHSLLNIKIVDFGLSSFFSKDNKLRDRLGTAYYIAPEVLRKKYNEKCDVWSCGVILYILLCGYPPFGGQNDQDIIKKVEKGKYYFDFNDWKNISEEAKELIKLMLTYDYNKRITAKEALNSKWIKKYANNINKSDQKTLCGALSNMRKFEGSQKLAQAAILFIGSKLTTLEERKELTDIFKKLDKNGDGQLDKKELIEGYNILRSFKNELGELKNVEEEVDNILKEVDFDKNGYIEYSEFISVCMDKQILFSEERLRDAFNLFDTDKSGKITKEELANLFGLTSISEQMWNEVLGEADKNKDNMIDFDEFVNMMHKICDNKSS
The target in test [6] is Plasmodium falciparum protein kinase 6 (PK6, PF3D7_1337100) (UniProt Q8IDW1). The test is described as follows: PfPK6 kinase inhibitors, biochemical, TCAMS library (AID 1159586). Conditions: recombinant PfPK6, Kinase-Glo ATP depletion luminescence. For orientation: Kinase-Glo reads ATP consumption through a luciferase reaction.
Sequence of Plasmodium falciparum protein kinase 6 (PK6, PF3D7_1337100) (Q8IDW1 1-305): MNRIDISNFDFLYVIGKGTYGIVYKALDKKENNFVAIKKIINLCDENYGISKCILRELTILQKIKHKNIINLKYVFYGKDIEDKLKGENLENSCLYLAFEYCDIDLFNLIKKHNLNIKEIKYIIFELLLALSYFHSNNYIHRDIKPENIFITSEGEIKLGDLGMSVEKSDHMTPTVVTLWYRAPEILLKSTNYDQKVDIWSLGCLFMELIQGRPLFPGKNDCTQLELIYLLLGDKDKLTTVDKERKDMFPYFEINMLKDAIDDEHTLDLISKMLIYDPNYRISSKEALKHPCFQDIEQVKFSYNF
Test [7] has as its target Protein kinase 7 (PK7), Plasmodium falciparum 3D7 (PF3D7_0213400) (UniProt Q7YTF7). The experiment in a line: inhibition of Plasmodium PK7 catalytic activity – biochemical, TCAMS antimalarial set, Kinase-Glo luminescence (AID 1159587). The conditions noted are these: recombinant PfPK7, Kinase-Glo ATP depletion luminescence.
Test [8] deals with Calcium-dependent protein kinase 4 (Plasmodium falciparum (isolate 3D7)) (UniProt Q8IBS5). The experiment in a line: PfCDPK4 kinase inhibitors, biochemical, TCAMS library (AID 1159588; cut-off not given, nearly all actives have IC50 up to about 0.91 µM). The conditions noted are these: recombinant PfCDPK4, Kinase-Glo ATP depletion luminescence.
Sequence of Calcium-dependent protein kinase 4 (Plasmodium falciparum (isolate 3D7)) (Q8IBS5 whole entry, looked up): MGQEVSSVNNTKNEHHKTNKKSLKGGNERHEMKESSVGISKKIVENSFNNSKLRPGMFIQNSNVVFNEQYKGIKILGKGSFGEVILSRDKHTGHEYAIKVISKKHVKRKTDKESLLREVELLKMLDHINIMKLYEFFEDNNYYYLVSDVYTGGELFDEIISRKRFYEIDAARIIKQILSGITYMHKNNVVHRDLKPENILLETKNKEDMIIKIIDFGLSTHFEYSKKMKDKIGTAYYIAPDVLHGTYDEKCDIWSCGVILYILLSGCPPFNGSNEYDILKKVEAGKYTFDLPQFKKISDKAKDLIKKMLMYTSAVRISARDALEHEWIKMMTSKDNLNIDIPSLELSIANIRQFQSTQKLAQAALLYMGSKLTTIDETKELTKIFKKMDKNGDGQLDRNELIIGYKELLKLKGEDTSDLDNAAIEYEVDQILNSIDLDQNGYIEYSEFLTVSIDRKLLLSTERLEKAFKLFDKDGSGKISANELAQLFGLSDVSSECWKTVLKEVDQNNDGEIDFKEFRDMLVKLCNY

Our source for the growth inhibition, inhibition and outcome values is PubChem BioAssay.

The structures appear in SMILES notation. Values without a mark were called inactive. For some of these results: Measured potencies and affinities stand elsewhere. The source made the active and inactive calls. Unless noted, no rule for the calls is given here.

Sequence of Protein kinase 7 (PK7), Plasmodium falciparum 3D7 (PF3D7_0213400) (Q7YTF7 1-343): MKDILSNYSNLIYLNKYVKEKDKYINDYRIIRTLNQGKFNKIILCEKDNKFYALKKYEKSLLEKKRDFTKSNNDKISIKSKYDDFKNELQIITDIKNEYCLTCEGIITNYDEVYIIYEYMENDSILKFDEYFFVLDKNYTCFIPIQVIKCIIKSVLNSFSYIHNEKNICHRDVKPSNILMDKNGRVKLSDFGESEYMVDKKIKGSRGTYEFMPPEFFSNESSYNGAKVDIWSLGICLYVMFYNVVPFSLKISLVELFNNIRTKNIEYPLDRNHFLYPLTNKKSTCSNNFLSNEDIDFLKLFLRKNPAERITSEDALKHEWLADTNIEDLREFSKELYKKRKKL

A word on the inhibition: it is the drop in the measured response relative to a control, in per cent. Consider `Cc1cccc(Nc2c(-c3cc(Br)ccc3O)nc3ncccn23)c1`, for which the growth inhibition in test [1] was 98% (active); in test [4], 100% (active). The inhibition in test [2] is -2%; in test [3], 1%. In addition, the result in test [5], in test [6], in test [7] and in test [8] was inactive.
`O=C(Nc1ccc(C(=O)OC[C@@H]2CCCN3CCCC[C@H]23)cc1)c1ccc(Cl)c(Cl)c1`: the growth inhibition in test [1] is 37%; in test [4], 99% (active). For the same molecule, the values for the inhibition in test [2] and in test [3] were 20% and 0%, respectively. Further, the result in test [5], in test [6], in test [7] and in test [8] was inactive.
Turning to `CCCCn1c(-c2ccco2)nc2c(c(=O)c3ccccc3n2C)c1=O`, the figures for the growth inhibition in test [1] and in test [4] were 64% (active) and 87% (active), respectively. For the same molecule, the inhibition in test [2] was 11%; in test [3] it was -2%. Further, the outcome in test [5], in test [6], in test [7] and in test [8] was inactive.
`C[C@@H]1CN(c2cnn(Cc3cccc(NC(=O)Nc4ccc(-c5ccccc5)cc4)c3)c(=O)c2Cl)C[C@H](C)N1`: the growth inhibition was 67% (active) in test [1] and 101% (active) in test [4]. For the same molecule, the inhibition in test [2] is 6%; in test [3], 1%. For the same molecule, the outcome in test [5], in test [6], in test [7] and in test [8] was inactive.
Turning to `COc1cc(C2=NN(S(=O)(=O)c3c(Cl)cc(Cl)cc3Cl)CCCC2)ccc1Cl`, the growth inhibition was 97% (active) in test [1] and 98% (active) in test [4]. Besides, the values for the inhibition in test [2] and in test [3] were 3% and -1%, respectively. Further, the result in test [5], in test [6], in test [7] and in test [8] was inactive.
Turning to `Cc1cccc2[nH]c(-c3cccc(-c4cccc(C(=O)NCCN5CCCC5)c4)c3)nc12`, the growth inhibition in test [1] was 75% (active); in test [4] it was 100% (active). The inhibition is 21% in test [2] and 1% in test [3]. In addition, the result in test [5], in test [6], in test [7] and in test [8] was inactive.
For `CCC1CN(S(=O)(=O)c2ccc3c(c2)NC(=O)CC(=O)N3)c2cc(Cl)ccc2O1` (stereo not given), the growth inhibition was 65% (active) in test [1] and 99% (active) in test [4]. For the same molecule, the inhibition in test [2] was -9%; in test [3] it was -5%. For the same molecule, the result in test [5], in test [6], in test [7] and in test [8] was inactive.
Consider `Cc1cccc(-c2nc3cc(NC(=O)c4ccc([N+](=O)[O-])o4)ccc3o2)c1`, for which the growth inhibition is 73% (active) in test [1] and 94% (active) in test [4]. The inhibition in test [2] was 8%; in test [3] it was 4%. Also, the outcome in test [5], in test [6], in test [7] and in test [8] was inactive.
For the molecule `COc1ccc2ccc(F)c(CC(=O)N3CCOC(CNCc4cccc(-c5ccc(F)cc5)n4)C3)c2n1` (stereo not given), the growth inhibition in test [1] was 1%; in test [4], 92% (active). For the same molecule, the inhibition in test [2] is 5%; in test [3], 6%. Further, the result in test [5], in test [6], in test [7] and in test [8] was inactive.
For `CC(C)N(C(=O)CSc1nc2cc(Cl)ccc2c(=O)n1Cc1ccccc1)C(C)C`, the growth inhibition in test [1] was 97% (active); in test [4] it was 100% (active). In addition, the inhibition in test [2] is -14%; in test [3], -5%. Moreover, the outcome in test [5], in test [6], in test [7] and in test [8] was inactive.
Consider `Cc1ccc(S(=O)Cc2ccc(Cl)cc2)cc1` (stereo not given), for which the growth inhibition in test [1] was 5%; in test [4], 98% (active). For the same molecule, the inhibition in test [2] was 8%; in test [3] it was -2%. Further, the result in test [5], in test [6], in test [7] and in test [8] was inactive.
`COc1ccc2c(c1)Sc1ccccc1C(N1CCN(CCO)CC1)C2` (stereo not given): the figures for the growth inhibition in test [1] and in test [4] were 4% and 95% (active), respectively. The inhibition is 11% in test [2] and -3% in test [3]. Besides, the outcome in test [5], in test [6], in test [7] and in test [8] was inactive.
Regarding `COc1cc(OC)cc(C(=O)Nc2nc(-c3ccccn3)cs2)c1`, the results for the growth inhibition in test [1] and in test [4] were 72% (active) and 97% (active), respectively. Moreover, the inhibition in test [2] is 47%; in test [3], 1%. The outcome in test [5], in test [6], in test [7] and in test [8] was inactive.
Consider `Cc1cc(N(C)C)nc(Nc2ccc(NC(=O)Nc3ccccc3)cc2)n1`, for which the values for the growth inhibition in test [1] and in test [4] were 100% (active) and 101% (active), respectively. The inhibition in test [2] is 10%; in test [3], -2%. Besides, the result in test [5], in test [6], in test [7] and in test [8] was inactive.
On to `C=CCNc1cc(-c2ccccn2)nc(-c2ccccn2)n1`, for which the results for the growth inhibition in test [1] and in test [4] were 79% (active) and 94% (active), respectively. For the same molecule, the inhibition was 78% (active) in test [2] and -2% in test [3]. Further, the outcome in test [5], in test [6], in test [7] and in test [8] was inactive.
As to `O=C(O)C[C@H](NC(=O)CCCNC(=O)c1cccc(-c2ccc(Cl)c(Cl)c2)c1)C(=O)O`, the growth inhibition in test [1] is -4%; in test [4], 91% (active). For the same molecule, the inhibition in test [2] was 5%; in test [3] it was -3%. For the same molecule, the outcome in test [5], in test [6], in test [7] and in test [8] was inactive.
Take `CN(c1ccccc1)S(=O)(=O)c1cccc(NC(=O)c2ccc(-n3ccnc3)c([N+](=O)[O-])c2)c1`: the values for the growth inhibition in test [1] and in test [4] were -8% and 83% (active), respectively. Further, the results for the inhibition in test [2] and in test [3] were 19% and 2%, respectively. Moreover, the result in test [5], in test [6], in test [7] and in test [8] was inactive.
Consider `Cc1cc(N2CCN(CC3CCN(C)CC3)CC2)nc(Nc2ccc(Cl)cc2)n1`, for which the results for the growth inhibition in test [1] and in test [4] were 89% (active) and 99% (active), respectively. In addition, the inhibition in test [2] is 20%; in test [3], -6%. The outcome in test [5], in test [6], in test [7] and in test [8] was inactive.
In the case of `COc1ccc(-c2nc(NCc3ccccc3)c3cc(OC)c(OC)cc3n2)cc1`, the growth inhibition was 100% (active) in test [1] and 101% (active) in test [4]. For the same molecule, the figures for the inhibition in test [2] and in test [3] were 15% and -1%, respectively. In addition, the outcome in test [5], in test [6], in test [7] and in test [8] was inactive.
Regarding `COc1ccc2ncc(Cl)c(CCN3CCC(NCc4ccc5c(n4)NC(=O)CS5)CC3)c2c1`, the growth inhibition in test [1] was 34%; in test [4] it was 100% (active). For the same molecule, the inhibition in test [2] was 26%; in test [3], -2%. Besides, the outcome in test [5], in test [6], in test [7] and in test [8] was inactive.
